We go through 9 molecules from PubChem BioAssay (NCI).

Where “and” joins values, the source holds several entries; their conditions need not be identical. Equal entries are not always repeated. About 79,000 compounds went through this panel and 15% of them were active in at least one assay; those are over-represented in the sample as a whole. Values without a mark were called inactive. Calls of active or inactive are those of the source. Cut-off read from the data, not from the text of the source: active = growth inhibition above about 70%; inactive = the rest.

A short description of test [1]: NCI Yeast Anticancer Drug Screen. Data for the rad50 strain (AID 155).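 Note: 0% = growth of vehicle-only cultures of the same strain.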 Conditions: S. cerevisiae rad50 strain growth inhibition, active compounds read high. In short, it runs like this:
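Cells are treated with compound, grown, and their growth is then scored against vehicle-only cultures of the same repair-deficient yeast strain.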

Test [2] is described as follows: NCI Yeast Anticancer Drug Screen. Data for the mec2-1 strain (AID 157). Conditions: S. cerevisiae mec2-1 strain, active compounds read high. In short, it runs like this: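 Readout is yeast growth inhibition, normalised to vehicle-treated controls, in the mec2-1 strain exposed to compound.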
The nature of test [3]: NCI Yeast Anticancer Drug Screen. Data for the sgs1 mgt1 strain (AID 161).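 Note: 0% = growth of cultures given vehicle only.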 Conditions: S. cerevisiae sgs1 mgt1 strain, active compounds read high. In short, it runs like this: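 Percent growth inhibition was derived by comparing compound-exposed mutant yeast with vehicle-exposed cultures. The strain carries alterations in DNA damage repair.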
The nature of test [4]: NCI Yeast Anticancer Drug Screen. Data for the cln2 rad14 strain (AID 165).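 Note: 0% = growth equal to vehicle treated cultures.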 Particulars: S. cerevisiae cln2 rad14 strain, active compounds read high. In short, it runs like this:
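Relative to vehicle controls, growth inhibition of compound-treated cln2 rad14 yeast was recorded.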

Test [5] is described as follows: NCI Yeast Anticancer Drug Screen. Data for the bub3 strain (AID 167). Particulars: S. cerevisiae bub3 mutant strain, active compounds read high. In short, it runs like this: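 Part of a panel of yeast mutants defective in DNA damage repair or cell cycle regulation. Each strain is grown with compound, and inhibition is calculated relative to solvent-treated cultures.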

Test [6] is described as follows: NCI Yeast Anticancer Drug Screen. Data for the mlh1 rad18 strain (AID 175). Particulars: S. cerevisiae mlh1 rad18 strain growth inhibition, active compounds read high. The essentials: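 Test agents were incubated with a yeast strain of defined genotype (DNA damage repair defect). Inhibition of growth was derived by comparison with vehicle-exposed cultures.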
The mark [7] stands for this setting: at 5.0 µM (retest, dose inferred, filed as 0.5).
Setting [8] is: at 50.0 µM (retest, dose inferred, filed as 5.0).

Consider `[I][Hg][I].c1ccc(N=P(c2ccccc2)(c2ccccc2)c2ccccc2)cc1`, for which the growth inhibition in test [1] (setting [7]) is 99% (active); in test [1] (setting [8]) it was 99% (active); in test [1] (at 50.0 µM) it was 99.3% (active); in test [2] (setting [7]), 100% (active); in test [2] (setting [8]) it was 100% (active); in test [2] (at 50.0 µM) it was 99.6% (active). For the same molecule, the growth inhibition in test [3] (setting [7]) was 100% (active); in test [3] (setting [8]), 99% (active); in test [3] (at 50.0 µM) it was 99.6% (active); in test [4] (setting [7]) it was 99% (active); in test [4] (setting [8]), 99% (active); in test [4] (at 50.0 µM), 98.7% (active). Also, the growth inhibition was 99% (active) in test [5] (setting [7]); 99% (active) in test [5] (setting [8]); 99.3% (active) in test [5] (at 50.0 µM); 99% (active) in test [6] (setting [7]); 99% (active) in test [6] (setting [8]); 99.3% (active) in test [6] (at 50.0 µM).
Regarding `CCCOc1ccc(/C=C/[N+](=O)[O-])cc1`, the growth inhibition in test [1] (setting [7]) was 11%; in test [1] (setting [8]), 17%; in test [1] (at 50.0 µM), 52.3%; in test [2] (setting [7]) it was -1%; in test [2] (setting [8]) it was 17%; in test [2] (at 50.0 µM), 96.3% (active). The growth inhibition was -1% in test [3] (setting [7]); 11% in test [3] (setting [8]); 50.9% in test [3] (at 50.0 µM); 1% in test [4] (setting [7]); 20% in test [4] (setting [8]); 93.5% (active) in test [4] (at 50.0 µM). Besides, the growth inhibition was -1% in test [5] (setting [7]); 13% in test [5] (setting [8]); 37% in test [5] (at 50.0 µM); 3% in test [6] (setting [7]); 11% in test [6] (setting [8]); 36% in test [6] (at 50.0 µM).
Take `CCOP(=O)(Oc1ccc([N+](=O)[O-])cc1)c1ccccc1C(C)C` (configuration not stated): the growth inhibition is 11% in test [1] (setting [7]); 49% in test [1] (setting [8]); 90.8% (active) in test [1] (at 50.0 µM); 25% in test [2] (setting [7]); 70% (active) in test [2] (setting [8]); 90.8% (active) in test [2] (at 50.0 µM). For the same molecule, the growth inhibition is -11% in test [3] (setting [7]); 92% (active) in test [3] (setting [8]); 95.6% (active) in test [3] (at 50.0 µM); 40% in test [4] (setting [7]); 34% in test [4] (setting [8]); 95.6% (active) in test [4] (at 50.0 µM). Moreover, the growth inhibition is 12% in test [5] (setting [7]); 49% in test [5] (setting [8]); 96.8% (active) in test [5] (at 50.0 µM); -11% in test [6] (setting [7]); 77% (active) in test [6] (setting [8]); 96.7% (active) in test [6] (at 50.0 µM).
Turning to `O=C1C(F)=C(N2CC2)C(=O)C(F)=C1N1CC1`, the growth inhibition in test [1] (setting [7]) is 99% (active); in test [1] (setting [8]), 99% (active); in test [1] (at 50.0 µM), 91.7% (active); in test [2] (setting [7]), 100% (active); in test [2] (setting [8]), 99% (active); in test [2] (at 50.0 µM), 94% (active). For the same molecule, the growth inhibition is 100% (active) in test [3] (setting [7]); 99% (active) in test [3] (setting [8]); 91% (active) in test [3] (at 50.0 µM); 100% (active) in test [4] (setting [7]); 99% (active) in test [4] (setting [8]); 91.5% (active) in test [4] (at 50.0 µM). Further, the growth inhibition in test [5] (setting [7]) is 98% (active); in test [5] (setting [8]), 99% (active); in test [5] (at 50.0 µM), 92.8% (active); in test [6] (setting [7]) it was 99% (active); in test [6] (setting [8]), 99% (active); in test [6] (at 50.0 µM), 91.5% (active).
Take `CC#C[P+](c1ccccc1)(c1ccccc1)c1ccccc1`: the growth inhibition was 98% (active) in test [1] (setting [7]); 98% (active) in test [1] (setting [8]); 91.2% (active) in test [1] (at 50.0 µM); 87% (active) in test [2] (setting [7]); 87% (active) in test [2] (setting [8]); 92.9% (active) in test [2] (at 50.0 µM). For the same molecule, the growth inhibition in test [3] (setting [7]) was 90% (active); in test [3] (setting [8]), 90% (active); in test [3] (at 50.0 µM), 92.8% (active); in test [4] (setting [7]), 91% (active); in test [4] (setting [8]) it was 91% (active); in test [4] (at 50.0 µM) it was 90.8% (active). In addition, the growth inhibition in test [5] (setting [7]) was 86% (active); in test [5] (setting [8]) it was 86% (active); in test [5] (at 50.0 µM) it was 90.2% (active); in test [6] (setting [7]) it was 95% (active); in test [6] (setting [8]), 95% (active); in test [6] (at 50.0 µM), 88.8% (active).
As to `Oc1c(Cl)c(Cl)c(Cl)c(Cl)c1Cl` (tested in a mixture with another compound), the growth inhibition in test [1] (setting [7]) is 56% and 41% and 27%; in test [1] (setting [8]) it was 99% (active); in test [1] (at 50.0 µM) it was 99.2% (active) and 99% (active) and 98.8% (active); in test [2] (setting [7]) it was 28% and 24% and -7%; in test [2] (setting [8]), 99% (active) and 100% (active); in test [2] (at 50.0 µM), 99.4% (active) and 99.2% (active) and 99.7% (active). For the same molecule, the growth inhibition in test [3] (setting [7]) was 58% and 44% and 23%; in test [3] (setting [8]), 99% (active); in test [3] (at 50.0 µM), 99.4% (active) and 99.3% (active) and 99.2% (active); in test [4] (setting [7]) it was 42% and 28% and 16%; in test [4] (setting [8]) it was 99% (active) and 98% (active); in test [4] (at 50.0 µM), 97.2% (active) and 99.2% (active) and 98.5% (active). Further, the growth inhibition was 30% and 29% and 1% in test [5] (setting [7]); 99% (active) in test [5] (setting [8]); 99.5% (active) and 99.3% (active) in test [5] (at 50.0 µM); 56% and 46% and 23% in test [6] (setting [7]); 99% (active) in test [6] (setting [8]); 99.2% (active) and 99% (active) in test [6] (at 50.0 µM).
As for `CCCCCCCCCCCCCCCCCC[N+](C)(C)C`, the growth inhibition was 98% (active) in test [1] (setting [7]); 96% (active) in test [1] (setting [8]); 88.5% (active) in test [1] (at 50.0 µM); 99% (active) in test [2] (setting [7]); 97% (active) in test [2] (setting [8]); 91.4% (active) in test [2] (at 50.0 µM). Further, the growth inhibition in test [3] (setting [7]) is 99% (active); in test [3] (setting [8]), 95% (active); in test [3] (at 50.0 µM), 89.8% (active); in test [4] (setting [7]), 99% (active); in test [4] (setting [8]), 95% (active); in test [4] (at 50.0 µM), 89.9% (active). In addition, the growth inhibition in test [5] (setting [7]) is 99% (active); in test [5] (setting [8]), 96% (active); in test [5] (at 50.0 µM) it was 87% (active); in test [6] (setting [7]), 97% (active); in test [6] (setting [8]), 96% (active); in test [6] (at 50.0 µM), 89.8% (active).
For `ClCc1nc2ccccc2[nH]1`, the growth inhibition in test [1] (setting [7]) was 10%; in test [1] (setting [8]), 88% (active); in test [1] (at 50.0 µM), 88.7% (active); in test [2] (setting [7]), 4%; in test [2] (setting [8]), 45%; in test [2] (at 50.0 µM) it was 20.5%. Further, the growth inhibition in test [3] (setting [7]) is 18%; in test [3] (setting [8]) it was 83% (active); in test [3] (at 50.0 µM) it was 83.5% (active); in test [4] (setting [7]), -1%; in test [4] (setting [8]) it was 77% (active); in test [4] (at 50.0 µM), 60%. Also, the growth inhibition is -9% in test [5] (setting [7]); 1% in test [5] (setting [8]); -31.9% in test [5] (at 50.0 µM); 14% in test [6] (setting [7]); 82% (active) in test [6] (setting [8]); 74.7% (active) in test [6] (at 50.0 µM).
Turning to `CC[CH2][Sn]([Br])([Br])[CH2]CC`, the growth inhibition was 29% in test [1] (setting [7]); 91% (active) in test [1] (setting [8]); 83.2% (active) in test [1] (at 50.0 µM); 21% in test [2] (setting [7]); 95% (active) in test [2] (setting [8]); 87.2% (active) in test [2] (at 50.0 µM). The growth inhibition in test [3] (setting [7]) is 35%; in test [3] (setting [8]) it was 95% (active); in test [3] (at 50.0 µM), 87.1% (active); in test [4] (setting [7]), 26%; in test [4] (setting [8]) it was 87% (active); in test [4] (at 50.0 µM), 85.2% (active). Also, the growth inhibition in test [5] (setting [7]) is 31%; in test [5] (setting [8]), 96% (active); in test [5] (at 50.0 µM) it was 83.2% (active); in test [6] (setting [7]), 33%; in test [6] (setting [8]) it was 93% (active); in test [6] (at 50.0 µM) it was 87.1% (active).
